# PubChem BioAssay AID540276 (National Center for Advancing Translational Sciences (NCATS), 2011)
# Several values for one entry are separate records, joined by “and”; a condition that tells them apart may be missing. Equal entries are not always repeated. Hit rate of the full screen: of about 300,000 compounds, about 5,400 (1.8%) were called active. Where a call stands in place of a potency, no number is given. Inconclusive results (about 28%) are left out. Calls follow the shape of the full dose curve; tested in HEK293 cells. Only a selection was taken, and actives are over-represented in it overall.
# Assay: qHTS for inhibitors of binding or entry into cells for Marburg Virus
# Conditions: Marburg virus pseudotyped entry inhibition, cell reporter; series mostly up to 37.8 µM
# Potency is read from the fitted curve at half-maximal effect.
row,SMILES,Potency
1,COc1ccccc1C(=O)Nc1ccc(C)c(S(=O)(=O)N2CCCCC2)c1,8.91 µM (active)
2,CCOc1ccc(CCNC(=O)COC(=O)c2c(OC)cccc2OC)cc1OCC,inactive
3,CCCCNC1(C#N)CCN(Cc2ccccc2)CC1,inactive
4,COc1ccc(N=C2C=CC(=O)O2)cc1,inactive
5,CCOC(=O)C1CCN(C(=O)CN2C(=O)c3cccnc3Oc3ccc(C)cc32)CC1,inactive
6,Cc1ncc(CC(=O)n2cc(C(=O)c3cc(Cl)ccc3O)cn2)s1,inactive
7,O=C(CC(O)(C(F)(F)F)C(F)(F)F)Nc1ccc(Cl)c(Cl)c1,3.26 µM (active)
8,CCCN1CCN(C(=O)CCCNC(=O)c2ccc(Cl)cc2)CC1,inactive
9,CC(C)CC(=O)Nc1ccc(Cc2ccncc2)cc1,inactive
10,COC1=CC(=O)OC(c2ccc(OC)cc2)C1 (centres undefined),inactive
11,COc1cc(-n2c(=S)[nH]c3ccc(C)cc3c2=O)c(Cl)cc1Cl,5.62 µM (active)
12,O=C(Nc1cccc2c1CCCC2)c1ccc(F)cc1,inactive
13,COCCC(=O)N1CCC(Oc2ccc(C(=O)NCc3ccon3)cc2)CC1,inactive
14,COc1ccc(CNC(=O)COC(=O)C2=Cc3ccccc3OC2)cc1,inactive
15,CCOc1ccc2[nH]c(=O)c(CN(Cc3nnnn3Cc3ccccc3)CC3CCCO3)cc2c1 (centres undefined),inactive
16,COc1ccc(/C=C/C(=O)Nc2ccc(C34CC5CC(CC(O)(C5)C3)C4)cc2)cc1OC,6.51 µM (active)
17,CCOc1ccc(S(=O)(=O)Nc2ccc(S(=O)(=O)Nc3cc(OC)ccc3OC)cc2)cc1,inactive
18,Cc1cccc(C(CC(=O)NCC2(c3ccccc3)CCCC2)c2ccccc2)c1O (centres undefined),10 µM (active)
19,CCCOc1ccc(Cn2ccnc2)cc1[N+](=O)[O-],inactive
20,CC/C(=C\c1ccc(Cl)cc1)c1ccncc1,inactive
21,CCN(CC)CCn1c2ccc(Cl)cc2c2nc(C)sc21,inactive
22,Cn1c(N)cc(=O)n(C)c1=S,inactive
23,COc1ccc(N(CC(=O)NCc2ccc(F)cc2)C(=O)CCC(=O)Nc2nccs2)cc1,inactive
24,CCCc1nnc(NC(=O)CCC(=O)N2CCN(S(=O)(=O)c3ccc(OC)cc3)CC2)s1,inactive
25,CCN(CC)CCCC(C)n1c2nc(=O)[nH]c(=O)c-2nc2cc(Cl)ccc21 (centres undefined),5.62 µM (active)
26,COc1ccccc1N1CCC(N2CCN(CC(C)(C)C)C(CCO)C2)CC1 (centres undefined),inactive

row,SMILES,Potency
1,COc1ccc(-c2csc3ncnc(N4CCN(S(=O)(=O)c5ccccc5C#N)CC4)c23)cc1,inactive
2,CCOc1ccc(/C=N/NC(N)=S)cc1,inactive
3,CC[C@H]1CN2CCc3cc(OC)c(OC)cc3[C@@H]2C[C@@H]1C[C@H]1NCCc2cc(OC)c(OC)cc21,224 nM (active) and 326 nM (active) and 103 nM (active)
4,CCOc1ccc(NC(=O)CN2CCN(CC(=O)Nc3ccc(OC)cc3)CC2)cc1,inactive
5,O=C1NC(=O)C(CCc2ccccc2)(c2ccccc2)N1 (centres undefined),inactive
6,O=C(NC(Nc1nc2ccc([N+](=O)[O-])cc2s1)(C(F)(F)F)C(F)(F)F)c1ccccc1,0.517 µM (active)
7,Cc1cc(Nc2ccc(Cl)cc2)nc(N2CCOCC2)n1,7.94 µM (active)
8,O=C(NCc1ccc2c(c1)OCO2)c1ccc2c(c1)C(=O)N(CC1CCCO1)C2=O (centres undefined),inactive
9,CCc1ccc(NC(=O)CN2C(=O)C(c3ccccc3)=NC23CCCCCC3)cc1,inactive
10,CCOC(=O)CC1=C(C(=O)OCC)[C@H](c2cc(OC)c(OC)cc2OC)C(C#N)=C(N)O1,inactive
11,COc1ccc(CC(=O)Nc2ccc3c(c2)CCC3)cc1S(=O)(=O)N1CCOCC1,inactive
12,COc1cc(OC)cc(C(=O)Nc2nnc(SCC(=O)NCC3CCCO3)s2)c1 (centres undefined),inactive
13,COc1ccc(C(=O)CSc2nnc(-c3ccco3)o2)cc1,inactive
14,CCOc1ccc(S(=O)(=O)N2CCN(C(=O)c3oc4ccccc4c3C)CC2)cc1,inactive
15,O=C(Nc1cccc(S(=O)(=O)NC2=NCCC2)c1)c1ccc(F)cc1F,inactive
16,Cc1cccc(Cn2c(SCCO)nc3c2c(=O)n(C)c(=O)n3C)c1,inactive
17,O=C(O)c1ccc(S(=O)(=O)c2ccccc2)s1,inactive
18,COC(=O)CC=C[C@@H](C)[C@H](NC(=O)OCC(Cl)(Cl)Cl)c1ccc2ccccc2c1,inactive
19,O=C(Nc1cccc(NC(=O)c2ccc(Br)cc2)c1)c1ccccc1,inactive
20,Cc1cccc(C(=O)OC(C)C(=O)NC2CCCc3ccccc32)c1O (centres undefined),inactive
21,Cc1cc(NC(=O)CSc2nnc(-c3ccco3)n2N)no1,inactive
22,Cn1c(=O)[nH]c2c(c(C(=O)O)nn2C)c1=O,inactive
23,Cc1ccc(N2CC(C(=O)Nc3ccc(N(C)C)cc3)CC2=O)cc1Cl (centres undefined),inactive
24,Cc1ccc(S(=O)(=O)C(C#N)c2nc3ccccc3nc2N2CCCC2)cc1C (centres undefined),inactive
25,Cc1cc(N/N=C\c2ccc(Br)cc2)nc(-n2nc(C)cc2C)n1,2.24 µM (active)
26,COC(CNC(=O)c1ccc2c(c1)ncn2-c1cc(C)cc(C)c1)OC,inactive

row,SMILES,Potency
1,S=C(c1ccccc1)N1CCCC1,inactive
2,Cc1ccc(-c2cc(C(=O)N/N=C/C=C/c3ccco3)c3ccccc3n2)cc1C,2.51 µM (active)
3,Cc1ccc(-c2csc(NC(=O)Cc3cccs3)n2)cc1C,inactive
4,Cc1cc(C(=O)Nc2ccccc2N2CCOCC2)c2ccccc2n1,inactive
5,COc1ccc(-c2csc(NC(=O)c3ccc(N4C(=O)CCC4=O)cc3)n2)cc1OC,inactive
6,O=C(NCCN1CCOCC1)c1cc(-c2cccs2)nc2ccccc12,inactive
7,O=C(COC(=O)c1ccc(Br)o1)NC12CC3CC(CC(C3)C1)C2,inactive
8,O=C(COc1ccc(Br)cc1F)NCC1(N2CCCCC2)CCCCC1,10 µM (active)
9,COc1ccc(-n2cc(CNC3CCOCC3)c(-c3cccc(F)c3)n2)cc1,11.2 µM (active)
10,CN(C)/N=C/c1cn(-c2ccccc2)nc1-c1cccnc1,inactive
11,COc1ccc(Cl)cc1NC(=O)COC(=O)c1ccc(Br)o1,inactive
12,COc1cc(NC(=O)CSc2ccc(-c3cccnc3)nn2)cc(OC)c1,inactive
13,O=C(OCC(=O)N1CCN(C(=O)c2ccco2)CC1)c1ccc(Cl)c(Cl)c1,inactive
14,Cc1ccc(OCC(=O)N/N=C\c2ccco2)c(C)c1,inactive
15,Cc1ccc(S(=O)(=O)NCC(=O)Nc2ccc3c(c2)OCCO3)cc1,inactive
16,Oc1ccc(N2CCN(C(=S)NCc3ccccc3)CC2)cc1,3.16 µM (active)
17,COCc1ccc(C(=O)NC2CC(C)(C)Cc3c2cnn3-c2ccc(C)cc2)o1 (centres undefined),inactive
18,NC(N)=N/N=C/c1ccc(OCc2ccc(Cl)cc2Cl)cc1,10.3 µM (active)
19,CC(=O)Nc1ccc(Nc2ncnc3c2nnn3Cc2ccccc2Cl)cc1,inactive
20,CCN1CCN(c2nc(Nc3cccc(F)c3)nc(N)c2[N+](=O)[O-])CC1,12.6 µM (active)
21,CCOCCCN1C(=O)C2C(C(=O)Nc3ccc(OCC)cc3)C3C=CC2(O3)C1C(=O)NC1CCCCC1 (centres undefined),inactive
22,Cc1ccc(S(=O)(=O)C2(S(=O)(=O)c3ccc(C)cc3)CCCC2)cc1,3.98 µM (active)
23,O=C(NNC(=O)C(O)c1ccccc1)NC1CCCCC1 (centres undefined),inactive
24,O=C(CSc1nc2[nH]ncc2c(=O)n1-c1ccccc1)N1CCCc2ccccc21,inactive
25,COc1ccc(C)cc1NC(=O)CSc1nnc2ccc(-c3ccccn3)nn12,inactive
26,CC(=O)Nc1ccc(NC(=O)CS(=O)(=O)c2cn(CC(=O)N3CCCCC3)c3ccccc23)cc1,inactive

row,SMILES,Potency
1,Cc1noc(COc2ccccc2OCC(O)CNC(C)(C)C)n1 (centres undefined),inactive
2,CCCCCCC(O)(CCN1CCCCC1)c1ccccc1 (centres undefined),12.6 µM (active)
3,CN(CC(=O)Nc1ccc(C(N)=O)cc1)S(=O)(=O)c1ccc2c(c1)OCCO2,inactive
4,COc1ccc(Cc2nnc(N/N=C/c3ccccc3O)[nH]c2=O)cc1OC,3.66 µM (active)
5,CC(=O)NC1(c2ccc(F)cc2)CCN(C(=O)c2c(F)cccc2F)CC1,inactive
6,Cc1c(C)n2c(SCC(=O)NC3CCCC3)nnc2[nH]c1=O,inactive
7,Nn1c(SCC(=O)Nc2ccc3c(c2)CCC3)nnc1C1CC1,inactive
8,COc1ccccc1NC(=O)COC(=O)CNC(=O)C1CCCCC1,inactive
9,Cc1ccccc1N(C(=O)CNC(=O)c1cccs1)C(C(=O)NC1CCCC1)c1ccncc1 (centres undefined),inactive
10,O=C(COc1ccc(S(=O)(=O)N2CCOCC2)cc1Cl)N1CCOCC1,inactive
11,O=C1CCc2cc(S(=O)(=O)Nc3ccc(C(F)(F)F)cc3)cc3c2N1CC3,inactive
12,CN(Cc1ccccc1Cl)C(=O)C1CCC(=O)N(CCc2cccc(F)c2)C1 (centres undefined),inactive
13,COC(=O)c1ccc(C(=O)NC2CC(C)(C)Cc3c2cnn3-c2ccc(F)cc2)nc1 (centres undefined),inactive
14,Cc1ccc(OCc2cc(C(=O)N(C)CCn3ccnc3C)no2)cc1C,inactive
15,CCCN(CC1CC1)C(=O)COC(=O)c1ccc(C)cc1O,inactive
16,Cc1cccc(OCC(=O)Nc2ccc(C(=O)O)cc2NC(=O)COc2cccc(C)c2)c1,inactive
17,Cc1ccc(NC(=O)CCN2CCc3ccccc3C2)cc1,inactive
18,COc1cccc(CNS(=O)(=O)c2ccc3c(c2)CC(C)N3C(C)=O)c1 (centres undefined),inactive
19,CC1CCCCC1NC(=O)/C(C#N)=C/C=C/c1ccccc1[N+](=O)[O-] (centres undefined),2.82 µM (active)
20,CCOc1ccc(-c2noc(CCC(=O)NC3CCCC3)n2)cc1OC,inactive
21,O=C(Cc1ccc(NC(=O)C2CCCN(C(=O)CCc3ccccc3)C2)cc1)Nc1ccc(C(=O)N2CCOCC2)cc1 (centres undefined),inactive
22,C=CCOc1ccc(C(=O)Nc2ccccc2C(=O)N2CCCC2)cc1,inactive
23,C/C=C/c1ccc(OCC(=O)OCC(=O)Nc2c(C)nn(-c3ccccc3)c2C)c(OC)c1,inactive
24,O=C(NC1=CC(=O)c2ccccc2C1=O)c1ccccc1,10 µM (active)
25,COc1ccccc1C1C2=C(COC2=O)Nc2cc3c(cc21)OCO3 (centres undefined),inactive
26,CC(C)NC(=O)c1ccc(Cl)cc1Cl,inactive
